Screening data as filed in PubChem BioAssay.
FAS TE block: FAS thioesterase domain inhibitors, primary screen, biochemical, fluorescence intensity, uHTS. Fatty acid synthase (Homo sapiens), P49327. recombinant FAS-TE, OMFH fluorogenic substrate, fluorescence endpoint. inhibition, % at 15 µM. 360,000 compounds, 0.67% hits;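 active means compounds whose normalised, plate-corrected inhibition of enzyme fluorescence in the single-dose primary screen is 50% or more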;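 further: 0% = DMSO with enzyme and 100% = substrate without enzyme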
Myeloid diff 2: induction of myeloid progenitor differentiation, primary screen, cell-based, flow cytometry, MLPCN library; 360,000 compounds, 1% hits; calls only at 10 µM; ER-HoxA9 myeloid progenitors, lysozyme-GFP differentiation;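 active means normalized GFP-positive differentiation at or above the plate's own cutoff, the solvent-only control mean plus 3 SD; inconclusive means no clear call, values can overlap the other calls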;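 further: cells exposed to compound for four days before flow analysis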
NadD block: inhibitors of S. aureus NadD, primary screen, biochemical, colorimetric, uHTS. Nicotinate-nucleotide adenylyltransferase NadD (Staphylococcus aureus N315). purified NadD enzyme, colorimetric absorbance read-out. inhibition, % at 20 µM. 360,000 compounds, 0.78% hits. AID 602399, 2012; in the data active means inhibition above about 26%
NRP1-CendR mod: modulators of CendR peptide binding to NRP-1, primary screen, biochemical, fluorescence polarization, uHTS; inhibition, % at 25 µM; Neuropilin-1 (Homo sapiens), O14786; 360,000 compounds, 0.85% hits; FAM-RPARPAR peptide binding to NRP-1;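 active means inhibition or corrected inhibition above about 18%, plus a signal ratio from 0.5 to 1.5, limit read from the data, passing the limit was not always enough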
CRFR2-BP antag: antagonists of CRF-BP/CRF-R2 complex, primary screen, cell-based, HEK293, calcium dye fluorescence, uHTS; CRF-induced calcium fluorescence; inhibition, % at 11.8 µM; 350,000 compounds, 0.59% hits; AID 588475, 2011;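 active means inhibition of the ligand-induced calcium signal above about 50% at the single tested concentration, limit read from the data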
* = called active by the depositor; i = inactive; ? = inconclusive; nt = not tested or not shown; + = active, no number. Hits are enriched below; roughly 3.6% of the tested compounds scored in any of these assays.

SMILES	FAS TE block	Myeloid diff 2	NadD block	NRP1-CendR mod	CRFR2-BP antag
COc1ccc(NS(=O)(=O)c2cc(NC(=O)C3=NN(c4ccccc4)C(=O)CC3)ccc2OC)cc1	40.2	i	19.4	27.4*	16.5
Nc1nc(N)c2nc(-c3ccccc3)c(N)nc2n1	-4.9	+	-5.8	11.3	-11.6
Cc1cc(-c2csc(NC(=O)c3ccc(=O)[nH]c3)n2)c(C)n1Cc1ccco1	2.1	i	67.1*	-70.7	18.0
O=C(CSc1nncs1)NNC(=O)c1ccco1	-3.4	i	-1.5	3.3	12.0
CCCn1nc(C(=O)Nc2cc(OCC)c(N3CCOCC3)cc2OCC)c2ccccc2c1=O	20.5	i	4.3	22.5*	-9.2
COc1ccc2c(CC(=O)NC(Cc3ccc(Cl)cc3)C(=O)O)cc(=O)oc2c1C (stereo not drawn)	6.3	i	2.6	-1.3	4.6
CC(=O)N1C[C@H]2CON(C)[C@H]2C[C@H]1c1ccc(-c2ccc(C#N)cc2)cc1	-9.3	i	-4.8	-1.2	-17.1
CCNC(=O)C1CCCN(C(=O)c2ccco2)CC1 (stereo not drawn)	-4.2	i	0.7	6.6	nt
O=C1C=CC2(C=C1)O[C@H](Cc1ccccc1)[C@@H](Cc1ccccc1)O2	6.6	+	-3.1	7.4	9.8
CCSc1c([N+](=O)[O-])c(=O)n(-c2ccccc2)c2ccccc12	30.4	i	-8.3	-3.0	43.1
Nc1ncnc2c1ncn2[C@@H]1O[C@H](C(=O)N2CCC[C@@H]2C(=O)OCc2ccccc2)[C@@H](O)[C@H]1O	-8.4	i	-2.0	-3.4	nt
CCc1ccc(S(=O)(=O)/N=C2\C=C(Nc3ccc(C(=O)O)cc3)C(=O)c3ccccc32)cc1	1.5	i	-0.8	8.4	22.3
Cc1ccc(CON=C2CCN(c3ncc(C(F)(F)F)cc3Cl)CC2)cc1	15.5	+	-1.5	3.5	-2.1
CC1(C)Cc2c(cnn2-c2cccc(F)c2)C(NC(=O)c2ccc[n+]([O-])c2)C1 (stereo not drawn)	-3.2	i	-2.6	0.6	-8.9
Cc1cc(N2CCN(C)CC2)ccc1NC(=O)c1ccc(-c2ccc(Cl)cc2)o1	4.0	+	-5.8	-0.5	0.9
CC(C)(C)C(C(=O)NC1CCCC1)N1CCN(c2ncccc2C#N)CC1 (stereo not drawn)	nt	i	nt	29.6*	nt
Cc1nc2c(OCCC3CCCCC3)cccn2c1N(C)C(=O)CCC1CCCC1	26.0	i	19.4	26.4*	nt
c1ccc(Nc2nc(-c3ccccc3)ns2)cc1	9.3	nt	-7.4	-12.3	-5.8
Cc1ccc(C(=O)NC(C)CCc2ccccc2)cc1[N+](=O)[O-] (stereo not drawn)	74.5*	i	0.0	2.2	27.9
O=C(NCc1ccccc1)C(c1ccc(C(F)(F)F)cc1)n1c(=O)c(-c2cc3ccccc3[nH]2)nc2ccccc21 (stereo not drawn)	nt	i	nt	-1.8	nt
Cc1cccc2c1N(C)C(=O)C2=O	0.0	i	-2.7	-3.5	4.1
Cc1ccc(C2=NN(S(C)(=O)=O)C(c3ccc4c(c3)OCO4)C2)cc1 (stereo not drawn)	0.6	+	1.0	-137.5	16.1
Cn1c(NCCc2ccncc2)nc2cc(-c3ccccc3)sc2c1=O	-0.8	?	1.1	5.5	nt
O=C(CSc1nc(COc2ccccc2)nc2ccccc12)NC1CCCC1	7.8	i	-0.8	3.6	-30.8
Cc1oc(C)c2c(=O)ccc3c(c12)OC(N)=C(C#N)C3c1ccc(F)cc1 (stereo not drawn)	-6.6	+	9.5	-110.0	3.4
SMILES	FAS TE block	Myeloid diff 2	NadD block	NRP1-CendR mod	CRFR2-BP antag
CC(C)CCNC(=O)c1onc(CSc2ccccc2)c1C(=O)NCCC(C)C	19.9	i	3.6	24.1	-6.5
CC(C)(C)c1ccc(S(=O)(=O)/N=C2\C=C(NS(=O)(=O)c3ccccc3)C(=O)c3ccccc32)cc1	0.8	i	39.6*	19.3	10.8
COc1ccc(-c2[nH]ncc2CN(C)CCc2c(C)n[nH]c2C)c(F)c1	-2.5	i	0.0	26.0*	-17.5
NC(=O)C1CCCN(C(=O)c2[nH]c(C(F)(F)F)nc2-c2ccccc2)C1 (stereo not drawn)	-5.4	i	-6.7	9.7	nt
Cc1c(C(=O)O)sc2nc(-c3cccs3)cc(C(F)(F)F)c12	-2.1	i	-0.9	7.9	4.9
CC(C)(C)OC(=O)NCCc1nnc(SCC(=O)Nc2ccc(Br)cc2)o1	10.6	i	-10.1	24.3	12.7
Cc1ccccc1NC(=O)Cc1nc(COC(=O)c2ncc(Cl)c(Cl)c2Cl)cs1	22.8	i	-3.3	-11.2	5.6
CNc1cccccc1=S	-7.7	i	29.2	24.6*	-10.6
Cc1cccnc1NC(=O)CCNC(=O)c1ccccc1Cl	0.4	i	4.3	9.5	-4.1
CNc1ccc(Br)cc(C(=O)/C=C/c2ccc(OC)cc2)c1=O	-5.4	i	24.9	-71.0	0.6
CCOC1=C2[C@@H](CN(S(=O)(=O)c3ccc(C)cc3)[C@H]2c2ccccc2F)[C@H]2C(=O)N(c3ccccc3)C(=O)[C@H]2C1	31.6	i	7.3	-5.9	nt
CCOC(=O)c1ccc(Nc2c(OCC)c(=O)c2=O)cc1	-5.5	i	-3.6	1.3	23.8
O=C(Nc1ccc(Cn2ccnc2)cc1)c1cccc(C(F)(F)F)c1	14.3	i	6.2	-6.3	11.3
CCOc1cc(N2CCOCC2)c(OCC)cc1NC(=O)c1ccccc1	-1.3	i	3.2	5.5	-7.6
Nc1ccc(-c2c3ccc(=O)cc-3oc3cc(O)ccc23)c(C(=O)O)c1	-137.3	+	3.5	142.9	-169.4
COC(=O)c1cccc(NC(=O)CCN2C(=O)NC(C)(C)C2=O)c1	-4.7	i	-1.9	-7.6	20.8
CC(O)[C@H]1CC[C@H]2[C@@H]3CC[C@H]4C[C@@H](O)CC[C@]4(C)[C@H]3C(=O)C[C@]12C (stereo partly drawn)	-14.7	i	-1.1	25.7*	-12.2
CCCn1c(N)c(N(CCOC)C(=O)CSCC(=O)Nc2cccc(C)c2)c(=O)[nH]c1=O	-2.8	i	-1.5	-2.8	0.6
O=C(C[C@@H]1CC[C@@H](NC(=O)Nc2cccc(F)c2)[C@@H](CO)O1)NCC1CCCCC1	nt	i	nt	7.7	nt
O=C(Nc1ccc2c(c1)Cc1ccccc1-2)c1cccnc1	1.5	i	-1.4	19.8*	-20.7
CC1CCc2sc(C(=O)NN=C3CCC(c4ccccc4)CC3)cc2C1 (stereo not drawn)	-7.1	+	7.3	5.1	-41.1
